Laboratory results reported in PubChem BioAssay AID624330 (Southern Research Specialized Biocontainment Screening …, 2012).
Hit rate of the full screen: of about 340,000 compounds, about 2,100 (0.62%) were called active.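 The calls were made as follows: active = first-screen hits whose inhibition reached a set limit at any dose in the follow-up dose series; inconclusive = inhibition above the set first-screen limit but never retested; inactive = the rest.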 These entries were drawn from the full list. Measured potencies and affinities stand elsewhere.

Target: Rac GTPase-activating protein 1 (Homo sapiens) (UniProt Q9H0H5)
Experiment: MgcRacGAP GTPase-activating activity inhibitors, confirmation, biochemical, ADP Hunter fluorescence, primary and confirmatory (AID 624330);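 also: fluorescence reports GDP produced by GAP-driven GTP hydrolysis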
Conditions: MgcRacGAP-stimulated Rac1 GTP hydrolysis, at 30 µM, active compounds read high, GST-tagged Rac1 F28L mutant substrate

Sequence of Rac GTPase-activating protein 1 (Homo sapiens) (Q9H0H5 whole entry, looked up): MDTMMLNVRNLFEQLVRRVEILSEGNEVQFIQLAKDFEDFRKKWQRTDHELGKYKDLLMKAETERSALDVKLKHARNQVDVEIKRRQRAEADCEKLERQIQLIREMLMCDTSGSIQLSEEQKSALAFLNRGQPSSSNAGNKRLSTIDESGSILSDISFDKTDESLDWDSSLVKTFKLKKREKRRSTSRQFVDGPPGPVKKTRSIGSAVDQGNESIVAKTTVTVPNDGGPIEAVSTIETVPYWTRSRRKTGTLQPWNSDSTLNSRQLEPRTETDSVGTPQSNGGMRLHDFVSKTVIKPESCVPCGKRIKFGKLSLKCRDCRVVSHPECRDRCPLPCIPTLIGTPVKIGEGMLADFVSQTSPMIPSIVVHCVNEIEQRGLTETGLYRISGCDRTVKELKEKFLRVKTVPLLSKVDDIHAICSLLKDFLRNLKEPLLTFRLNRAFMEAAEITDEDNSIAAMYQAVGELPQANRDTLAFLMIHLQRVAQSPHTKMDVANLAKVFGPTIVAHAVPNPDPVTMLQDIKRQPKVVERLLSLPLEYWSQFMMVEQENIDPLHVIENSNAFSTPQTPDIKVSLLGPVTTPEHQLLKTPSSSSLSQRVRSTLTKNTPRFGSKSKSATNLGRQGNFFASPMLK

Compound	inhibition
CCOCCCNC(=S)N1CCCN(c2nc3cc(C)ccc3cc2C#N)CC1	10.8% (inactive)
COc1ccc(/C=N/NC(=O)c2ccc3c(c2)OCO3)cc1	7.95% (inactive)
O=C(N/N=C/c1ccc2c(c1)OCO2)/C(=C/c1ccc2c(c1)OCO2)NC(=O)c1ccccc1	-2.17% (inactive)
COc1cccc(/C=N/NC(=O)CNC(=O)c2ccc3c(c2)OCCO3)c1O	8.24% (inactive)
COc1ccc(/C=C(/NC(=O)c2ccccc2)C(=O)N/N=C/c2ccc3c(c2)OCO3)cc1OC	4.26% (inactive)
O=C(CNC(=O)c1ccc2c(c1)OCCO2)N/N=C/c1ccc(Cl)cc1	13.2% (inactive)
O=C(N/N=C/c1ccc2c(c1)OCO2)c1ccc2c(c1)OCO2	9.83% (inactive)
CN(C)c1ccc(/C=N/NC(=O)CNC(=O)c2ccc3c(c2)OCCO3)cc1	14.6% (inactive)
COc1ccc(/C=N/NC(=O)CNC(=O)c2ccc3c(c2)OCCO3)cc1OC	12.1% (inactive)
CCOC(=O)C(NC(=O)c1ccc(OC)cc1)(Nc1cc(C)on1)C(F)(F)F (stereo not drawn)	9.87% (inactive)
Cc1ccccc1NC(=O)OCc1cccnc1Oc1ccc(Cl)cc1	10.3% (inactive)
C/C(=N\NC(=O)c1cc(C)oc1C)c1ccc2c(c1)OCO2	6.44% (inactive)
CN(C)CCCN(Cc1ccccc1)C(=S)Nc1cccc(C(F)(F)F)c1	3.49% (inactive)
Cc1ccc2c(c1)NC(=O)C(CC(=O)Nc1ccc(CN3CCC(C)CC3)cc1)O2 (stereo not drawn)	4.76% (inactive)
Cc1[nH]c(N=Nc2ccccc2)nc1N=Nc1ccccc1	8.63% (inactive)
Cc1ccccc1OCC(=O)Nc1ccccc1N1CCC(C)CC1	4.53% (inactive)
O=C(C[n+]1ccc(-c2ccccc2)cc1)Nc1ccc([N+](=O)[O-])cc1	8.73% (inactive)
COC(=O)C1=C(C)N(Cc2ccccc2)C(=NCCCCO)N[C@H]1c1cccc(C(F)(F)F)c1	10.7% (inactive)
CC1(C)NS(=O)(=O)Oc2ccccc21	15.4% (inactive)
O=C(NC1=NCCS1)C1CC(=O)N(c2ccc(F)cc2)C1 (stereo not drawn)	3.19% (inactive)

Compound	inhibition
Cc1nc2c(ncn2-c2ccccc2)c(=O)n1NC(=O)CN1CCOCC1	6.81% (inactive)
COc1ccc(/C=C/C(=O)c2ccc3c(c2)OCO3)cc1OC	0.8% (inactive)
COc1cc(/C=C/C(=O)c2ccc3c(c2)OCO3)cc(OC)c1OC	9.6% (inactive)
COc1ccc(C(CC(=O)N2CCCCC2)c2c(OC)cc(OC)c3c(-c4ccccc4)cc(=O)oc23)cc1 (stereo not drawn)	5.73% (inactive)
COc1ccccc1N1CCN(C2CCCN(Cc3ccc(Cl)cc3)C2)CC1 (stereo not drawn)	-6.75% (inactive)
Cc1ccc(C(C[N+](=O)[O-])c2c(N)n(C)c(=O)n(C)c2=O)cc1 (stereo not drawn)	5.58% (inactive)
COc1ccc(Br)cc1C(C[N+](=O)[O-])c1c(N)n(C)c(=O)n(C)c1=O (stereo not drawn)	10.7% (inactive)
O=C1/C(=C/c2ccncc2)N=C2CCCCCN12	3.48% (inactive)
COc1ccc(/C=C2/N=C3CCCCCN3C2=O)cc1	4.99% (inactive)
COc1ccc(/C=C2/N=C3CCCCCN3C2=O)cc1OC	3.87% (inactive)
COc1ccc(/C=C2\N=C3CCCCCN3C2=O)cc1OC	-1.04% (inactive)
COCCn1c(SCC(=O)c2cccc(OC)c2)nnc1-c1ccco1	13.4% (inactive)
CC(=O)Nc1ccc(NS(=O)(=O)c2c(Cl)cccc2Cl)cc1	5.14% (inactive)
Cc1cc(C)n2c(SCC(=O)N(CC(C)C)c3c(N)n(CC(C)C)c(=O)[nH]c3=O)nnc2n1	5.05% (inactive)
O=C(O)CCC(=O)Nc1cccc(C(=O)c2ccccc2)c1	8.75% (inactive)
OCc1ccccc1OCCCN1CCC(Cc2ccccc2)CC1	22.1% (inactive)
COc1cccc(OC)c1OCCCN1CCC(Cc2ccccc2)CC1	28% (inactive)
N#CC1(NC(=O)CSc2nnc(Cc3ccccc3)o2)CCCCC1	-4.91% (inactive)
CC1CC(C)CN(C(=O)c2ccc(CSc3nc4ccncc4[nH]3)cc2)C1 (stereo not drawn)	4.54% (inactive)
COc1ccc(C(=O)NCC(c2ccc3c(c2)OCO3)N2CCN(c3ccc(OC)cc3)CC2)cc1 (stereo not drawn)	7.8% (inactive)

Compound	inhibition
COc1ccc(C(CNC(=O)c2cc(F)c(F)c(F)c2F)N2CCOCC2)cc1 (stereo not drawn)	5.28% (inactive)
COc1ccc(C(CNC(=O)c2cc(C)oc2C)N2CCOCC2)cc1 (stereo not drawn)	-3.27% (inactive)
COc1ccc(N2CCN(C(CNC(=O)C(C)C)c3ccc4c(c3)OCO4)CC2)cc1 (stereo not drawn)	26.1% (inactive)
COc1ccc(N2CCN(C(CNC(C)=O)c3ccc4c(c3)OCO4)CC2)cc1 (stereo not drawn)	11.6% (inactive)
COC(=O)NCC(c1ccc2c(c1)OCO2)N1CCN(c2ccccc2)CC1 (stereo not drawn)	6.79% (inactive)
COc1cccc(CC(=O)OCC(=O)NC2(C#N)CCCCC2)c1	6.74% (inactive)
COc1ccc(N2CC(C(=O)OCC(=O)NCc3ccccc3)CC2=O)cc1 (stereo not drawn)	-1.54% (inactive)
C=CCn1c(SCC(=O)c2ccc(O)c(O)c2)nnc1-c1ccccc1OC	19.4% (inactive)
C=CCn1c(SCC(=O)O)nnc1-c1cccc(Cl)c1	-7.04% (inactive)
C=CCn1c(SCC(=O)c2ccc(O)c(O)c2)nnc1-c1ccc(C)cc1	24.7% (inactive)
C=CCn1c(SCC(=O)c2ccc(O)c(O)c2)nnc1-c1ccc(OC)cc1	8.3% (inactive)
O=C(COc1ccccc1F)NCc1nc2ccccc2[nH]1	10.2% (inactive)
N#Cc1ccc(Cl)cc1NC(=O)COC(=O)[C@H](CCC(N)=O)NC(=O)c1ccc(F)cc1	-1.8% (inactive)
C[C@H](O)CNC(=O)c1[nH]cnc1C(=O)Nc1ccc(CNC(=O)OC(C)(C)C)cc1	13.6% (inactive)
CC(=O)c1ccc(N2CCN(c3ccc(C(N)=O)cc3[N+](=O)[O-])CC2)cc1	6.37% (inactive)
COc1ccc(N2CCN(c3ccc(C(=O)O)cc3[N+](=O)[O-])CC2)cc1	25.5% (inactive)
COC(C[C@@H]1O[C@@H]1C(=O)COCc1ccccc1)OC	2.07% (inactive)
O=C(NCCCn1ccnc1)c1cccc(S(=O)(=O)Nc2ccc(Br)cc2)c1	-2.05% (inactive)
